The source of these data is PubChem BioAssay (NCATS).

The test system of one assay is CRL-7250. As to the kind of experiment: Cytotoxic Profiling of Annotated Libraries Using Quantitative High-Throughput Screening (AID 1296008). For max response: % is set by controls: 0 for no effect and ±100 for the full control effect. Particulars: Five cell lines viability, CellTiter-Glo ATP luminescence, 48-72 h; max response: active compounds read low. The essentials: (§1)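 Compounds were pin-transferred onto cells and incubated 48 or 72 hr at 37 degree Celsius, 95% humidity. CellTiter-Glo was added, plates sat 10 min at room temperature, then ATP-coupled luminescence was imaged as the viability read-out.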

A further assay relates to HEK293. The description is as above. Particulars: Five cell lines viability, CellTiter-Glo ATP luminescence, 48-72 h; max response: active compounds read low. The gist of the method: as §1
(ATP-based viability assays read luminescence as a measure of living cells.)

Assay [1] concerns HaCat. Described as above. The note with it: Five cell lines viability, CellTiter-Glo ATP luminescence, 48-72 h; max response: active compounds read low. The gist of the method: as §1
For the next assay, the system named is KB-3-1. Described as above. Particulars: Five cell lines viability, CellTiter-Glo ATP luminescence, 48-72 h; max response: active compounds read low. The essentials:
as §1

For another assay, the system named is NIH3T3. The assay is described as above. The note with it: Five cell lines viability, CellTiter-Glo ATP luminescence, 48-72 h; max response: active compounds read low. The essentials:
as §1

For the next assay, the system named is MCC-13. Put plainly: qHTS assay to identify novel small-molecules to repurpose for Merkel cell carcinoma treatment (AID 1296009). The note with it: MCC and control cell lines, CellTiter-Glo viability, 72 h; series mostly up to 46 µM. The gist of the method:
(§2)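 Viability readout: ATP luminescence (CellTiter-Glo) after 72 hr drug exposure at 37 degree celsius. Dose-response format was 8 points for NPC and 11 points for MIPE; data normalized to in-plate controls.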
On the technique in general: qHTS replaces the single test concentration by a dilution series.

The subject of another assay is TAB165. As to the kind of experiment: qHTS profiling for inhibitors of Plasmodium falciparum proliferation (AID 504749). Note: potency is the fitted concentration of half-maximal effect. Particulars: P. falciparum in erythrocytes, SYBR Green DNA, 72 h; series mostly up to 28.7 µM. The essentials: (§3)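 Quantitative HTS: compounds pinned into medium, infected erythrocytes added (0.3% parasitemia, 2.5% hematocrit), 72 h culture at 37 C under 5% CO2. Saponin/Triton lysis with SYBR Green I, overnight RT, then fluorescence read.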

The test system of a further assay is W2. The assay is described as above. The note with it: P. falciparum in erythrocytes, SYBR Green DNA, 72 h; series mostly up to 28.7 µM. The gist of the method: as §3
Assay [2] deals with HACAT. Put plainly: qHTS assay to identify novel small-molecules to repurpose for Merkel cell carcinoma treatment (AID 1296009). Particulars: MCC and control cell lines, CellTiter-Glo viability, 72 h; at 44.8 µM (top of the series) unless noted. The gist of the method:
as §2

The next assay deals with HEK293T. The description is as above. The note with it: MCC and control cell lines, CellTiter-Glo viability, 72 h; at 44.8 µM (top of the series) unless noted. The essentials: as §2

“And” between values parts separate entries of the source, which are not always exact repeats. Equal entries are not always repeated. Results filed as inconclusive are left out. Values without a mark were called inactive. The source made the active and inactive calls. Calls come from the whole dose curve; as a rule, active = well fitted inhibition curve with a large enough effect; inconclusive = small, poorly fitted or top-dose-only effect; inactive = flat fitted curve, though single readings scatter.
Note: nearly all actives have a fitted effect of over 60% in size.

In the case of `CN(C)CC[C@@H](c1ccc(Cl)cc1)c1ccccn1`, the max response with CRL-7250 is 4.72%; in the assay on HEK293, -2.7%; in the assay with HaCat [1], 0.999%; with KB-3-1 it was -22.8%. Moreover, in the assay with NIH3T3, the result was inactive. Further, the Potency result in the assay with MCC-13 is “inactive”.

`CCN(CC)CCNC(C(=O)OCCC(C)C)c1ccccc1` (stereo not drawn): the figures for the Potency in the assay on TAB165 and with W2 were 10 µM (active) and 4.78 µM (active), respectively. Further, in the assay on CRL-7250, the max response was 1.18%. For the same molecule, the result in the assay on HEK293, in the assay on HaCat [1], in the assay on NIH3T3, in the assay with HACAT [2] and in the assay on HEK293T was inactive. The Potency result with MCC-13 is “inactive”.

For the molecule `CC1(C)[C@@H]2CC[C@@]1(C)C(=O)C2`, the Potency result in the assay on TAB165, in the assay with W2 and with MCC-13 was “inactive” each time. In addition, the outcome in the assay on CRL-7250, with HEK293, in the assay with HaCat [1], in the assay with HACAT [2] and in the assay on HEK293T was inactive. The max response with NIH3T3 is -6.56%.

For `N[C@H]1C(O)O[C@H](CO)[C@@H](O)[C@@H]1O` (stereo partly drawn), the figures for the max response in the assay on CRL-7250 and in the assay on NIH3T3 were -7.05% and -13.4%, respectively. In addition, the molecule was classed as inactive in the assay with HEK293, in the assay with HaCat [1], with HACAT [2] and with HEK293T. Moreover, the Potency result in the assay with MCC-13 is “inactive”.

`Cc1cc2c(cc1S(N)(=O)=O)S(=O)(=O)CCC2`: the Potency result in the assay on TAB165, in the assay on W2 and with MCC-13 was “inactive” in each case. The max response is -3.17% in the assay on CRL-7250 and -4.64% with NIH3T3. Besides, the result with HEK293, with HaCat [1], in the assay on HACAT [2] and in the assay with HEK293T was inactive.

Take `C[C@H](NC(CCc1ccccc1)C(=O)O)C(=O)N1CCC[C@H]1C(=O)O` (stereo partly drawn): the outcome in the assay with CRL-7250, with HaCat [1] and in the assay on HACAT [2] was inactive. In addition, the max response in the assay on HEK293 is 3.49%; in the assay on NIH3T3 it was 1.23%. Moreover, the Potency entry in the assay on MCC-13 was “inactive”.

Take `N[C@@H](CSCCCO)C(=O)O`: the Potency entry with TAB165, in the assay on W2 and in the assay with MCC-13 was “inactive” throughout. The figures for the max response in the assay on CRL-7250, in the assay with HaCat [1] and in the assay with KB-3-1 were -1.84%, 2.87% and -1.02%, respectively. In addition, the outcome with HEK293 and in the assay on NIH3T3 was inactive. Further, in the assay with HEK293T, the outcome was “inactive [at 17.4 µM]”.

With `NC(=O)c1ncn([C@@H]2O[C@H](CO)[C@@H](O)[C@H]2O)c1N`, the max response was -9.1% with CRL-7250; -5.61% in the assay with HEK293; -15% in the assay on HaCat [1]; 12% in the assay on KB-3-1; -10.7% with NIH3T3. In the assay with MCC-13, the Potency result was “inactive”.

For `Cc1cc2nc3c(=O)[nH]c(=O)nc-3n(C[C@H](O)[C@H](O)[C@H](O)CO)c2cc1C`, the molecule was classed as inactive in the assay on CRL-7250. The max response in the assay with HEK293 is -5.47%; in the assay on HaCat [1] it was -19.1%; in the assay on NIH3T3 it was 4.08%. Besides, the Potency entry in the assay on MCC-13 is “inactive”.

With `CC1=C(CC(=O)O)c2cc(F)ccc2/C1=C\c1ccc(S(C)(=O)=O)cc1`, the max response in the assay with CRL-7250 was -16.5%; in the assay with HEK293, -17.6%; in the assay on HaCat [1] it was -12.4%; in the assay with KB-3-1, -9.19%; with NIH3T3, -5.99%. Further, in the assay on MCC-13, the Potency entry was “inactive”.

For `COC(=O)[C@H]1[C@H]2C[C@@H]3c4[nH]c5cc(OC)ccc5c4CCN3C[C@H]2C[C@@H](OC(=O)COc2ccc(OC)cc2)[C@@H]1OC`, the max response with CRL-7250 is -0.18%. In addition, the result in the assay with HEK293, with HaCat [1], in the assay on NIH3T3, in the assay on HACAT [2] and in the assay with HEK293T was inactive. For the same molecule, the Potency result in the assay with MCC-13 was “inactive”.

Consider `CC/C=C(\C(=O)N[C@@H]1C(=O)N2C(C(=O)OCOC(=O)C(C)(C)C)=C(COC(N)=O)CS[C@H]12)c1csc(N)n1`, for which the max response is -3.67% in the assay with CRL-7250; 1.21% with HEK293; -0.519% and -7.83% in the assay with HaCat [1]; -16.1% and -3.61% in the assay on KB-3-1; -1.08% with NIH3T3. Also, the Potency result in the assay on MCC-13 was “inactive”.

Take `COc1ccccc1O`: the Potency result in the assay with TAB165, in the assay with W2 and with MCC-13 was “inactive” each time. Moreover, the max response in the assay on CRL-7250 is 3.64%; with HEK293, -17.2%; in the assay with HaCat [1] it was 3.89%; in the assay on KB-3-1, -18.3% and -7.82%; in the assay with NIH3T3, -2.65%.

Take `COc1ccc(S(=O)(=O)Nc2nnc(CC(C)C)s2)cc1`: the Potency result in the assay on TAB165, in the assay with W2 and in the assay on MCC-13 was “inactive” throughout. The max response in the assay on CRL-7250 was 0.202%; in the assay on HEK293 it was -9.93%; in the assay with HaCat [1] it was -5.69%; in the assay with NIH3T3, -3.07%.

`O=C(O)c1ccccc1O`: the Potency entry in the assay on TAB165, in the assay on W2 and with MCC-13 was “inactive” in each case. The max response in the assay with CRL-7250 is 0.122%; in the assay on HaCat [1] it was 2.15%. For the same molecule, the molecule was called inactive with HEK293, in the assay with NIH3T3 and in the assay with HEK293T.

As to `CCN(CC)CCOC(=O)C1(C2CCCCC2)CCCCC1`, the molecule was called inactive with CRL-7250, with HaCat [1] and with HACAT [2]. Also, the results for the max response in the assay with HEK293 and with NIH3T3 were -0.793% and 1.01%, respectively. In the assay on MCC-13, the Potency entry is “inactive”.

As for `CC(C)C(=O)c1c(C(C)C)nn2ccccc12`, the max response was -8.07% in the assay with CRL-7250, -1.74% in the assay with HEK293, 2.88% in the assay on HaCat [1] and -15.3% in the assay with NIH3T3. For the same molecule, the Potency entry in the assay with MCC-13 is “inactive”.

On to `NS(=O)(=O)c1cc2c(cc1Cl)NC(CSCc1ccccc1)=NS2(=O)=O`, for which the Potency entry with TAB165, in the assay with W2 and with MCC-13 was “inactive” each time. The max response was -1.78% with CRL-7250, -9.13% in the assay with HaCat [1] and 1.03% with KB-3-1. Besides, the molecule was classed as inactive in the assay with HEK293, in the assay with NIH3T3 and in the assay on HEK293T.
